Assay results as given in PubChem BioAssay AID1159580 (chemical genetic matrix, 2015).
Where “and” joins values, the source holds several entries; their conditions need not be identical. Identical values can stand only once. Hit rate of the full screen: of about 5,500 compounds, about 2,000 (36%) were called active. About 18% were inconclusive and are not listed. No stated cut-off is given here; in the data, active means normalized growth mostly below about 0.91 (no sharp cut-off); inconclusive means no clear call, values can overlap the other calls; inactive means mostly above about 0.92. This is one part of the list.

Assay: chemical genetic growth profiling, strain panel (AID 1159580);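 further: tested at 20 µM; growth read once vehicle control cultures reached saturation at 30 °C; 1 = growth at the plate median or of vehicle wells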
Conditions: S. cerevisiae deletion strains, growth OD

Measured: normalized growth

CC(=O)C1CC[C@H]2C3CC[C@H]4C[C@H](O)CC[C@]4(C)C3CC[C@]12C (some centres undefined)
active: locus YAL026C, strain drs2, stronger effect = lower value 0.849 | locus YDR137W, strain rgp1, stronger effect = lower value 0.763 | locus YLR262C, strain YPT6 (second series), stronger effect = lower value 0.778
inactive: locus YAL013W, strain DEP1, stronger effect = lower value 1 | locus YAL021C, strain ccr4, stronger effect = lower value 0.936 | locus YAL030W, strain snc1, stronger effect = lower value 0.999 | locus YBL061C, strain skt5, stronger effect = lower value 1.02 | locus YBR009C, strain hhf1, stronger effect = lower value 1.02 | locus YBR021W, strain FUR4, stronger effect = lower value 0.977 | locus YBR023C, strain chs3, stronger effect = lower value 0.998 | locus YBR171W, strain sec66, stronger effect = lower value 0.998 | locus YBR229C, strain ROT2, stronger effect = lower value 0.995 | locus YBR231C, strain swc5, stronger effect = lower value 1.01 | locus YBR279W, strain paf1, stronger effect = lower value 0.987 | locus YCL011C, strain gbp2, stronger effect = lower value 0.995 | locus YCL016C, strain dcc1, stronger effect = lower value 0.964 | locus YCL029C, strain bik1, stronger effect = lower value 0.998 | locus YCL069W, strain vba3, stronger effect = lower value 1 | locus YCR088W, strain abp1, stronger effect = lower value 1 | locus YDL005C, strain med2, stronger effect = lower value 0.997 | locus YDL035C, strain GPR1, stronger effect = lower value 0.999 | locus YDL040C, strain nat1, stronger effect = lower value 1.01 | locus YDL074C, strain BRE1, stronger effect = lower value 1.01 | locus YDL101C, strain DUN1, stronger effect = lower value 0.982 | locus YDL134C, strain PPH21, stronger effect = lower value 0.975 | locus YDL185W, strain tfp1, stronger effect = lower value 0.989 | locus YDL192W, strain arf1, stronger effect = lower value 1 | locus YDR001C, strain nth1, stronger effect = lower value 1.01 | locus YDR069C, strain doa4, stronger effect = lower value 1 | locus YDR101C, strain arx1, stronger effect = lower value 1.01 | locus YDR159W, strain sac3, stronger effect = lower value 1.03 | locus YDR162C, strain NBP2, stronger effect = lower value 0.993 | locus YDR195W, strain ref2 1.02 | locus YDR297W, strain sur2, stronger effect = lower value 1.02 | locus YDR318W, strain mcm21, stronger effect = lower value 0.995 | locus YDR334W, strain swr1, stronger effect = lower value 1.01 | locus YDR335W, strain msn5, stronger effect = lower value 0.984 | locus YDR388W, stronger effect = lower value 0.994 | locus YDR392W, strain spt3, stronger effect = lower value 0.837 | locus YDR502C, strain sam2, stronger effect = lower value 0.971 | locus YEL003W, strain gim4, stronger effect = lower value 1 | locus YEL037C, strain rad23, stronger effect = lower value 0.994 | locus YEL061C, strain CIN8 (second series), stronger effect = lower value 1 | locus YEL061C, strain CIN8, stronger effect = lower value 1.01 | locus YER015W, strain faa2, stronger effect = lower value 1 | locus YER016W, strain bim1, stronger effect = lower value 0.998 | locus YER110C, stronger effect = lower value 0.981 | locus YER111C, strain swi4, stronger effect = lower value 0.994 | locus YER155C, strain BEM2 (second series), stronger effect = lower value 1.02 | locus YER155C, strain BEM2, stronger effect = lower value 0.992 | locus YER167W, strain BCK2, stronger effect = lower value 0.993 | locus YFR010W, strain ubp6, stronger effect = lower value 0.999 | locus YGL078C, strain dbp3, stronger effect = lower value 0.963 | locus YGL086W, strain mad1, stronger effect = lower value 0.971 | locus YGL167C, strain pmr1, stronger effect = lower value 1.01 | locus YGL173C, strain kem1, stronger effect = lower value 0.99 | locus YGL227W, strain vid30, stronger effect = lower value 1.01 | locus YGL240W, strain doc1, stronger effect = lower value 1.01 | locus YGL248W, strain PDE1, stronger effect = lower value 0.987 | locus YGL253W, strain hxk2, stronger effect = lower value 0.983 | locus YGR078C, strain PAC10, stronger effect = lower value 0.969 | locus YGR135W, strain pre9, stronger effect = lower value 0.932 | locus YGR229C, strain SMI1, stronger effect = lower value 1.05 | locus YGR252W, strain gcn5, stronger effect = lower value 0.928 | locus YHR013C, strain ard1, stronger effect = lower value 0.996 | locus YHR027C, strain rpn1, stronger effect = lower value 0.999 | locus YHR030C, strain SLT2, stronger effect = lower value 0.992 and 0.994 | locus YHR079C, strain IRE1 (second series), stronger effect = lower value 1 | locus YHR079C, strain IRE1, stronger effect = lower value 1 | locus YHR094C, strain hxt1, stronger effect = lower value 0.992 | locus YHR129C, strain ARP1, stronger effect = lower value 1 | locus YHR142W, strain chs7, stronger effect = lower value 0.957 | locus YHR200W, strain rpn10, stronger effect = lower value 0.984 | locus YIL066C, strain RNR3, stronger effect = lower value 1.01 | locus YIL073C, strain SPO22, stronger effect = lower value 0.962 | locus YIL125W, strain kgd1, stronger effect = lower value 1 | locus YIR030C, strain dcg1, stronger effect = lower value 0.998 | locus YJL092W, strain hpr5, stronger effect = lower value 1 | locus YJL095W, strain BCK1 (second series), stronger effect = lower value 1.01 | locus YJL095W, strain BCK1, stronger effect = lower value 0.936 and 0.99 | locus YJL115W, strain asf1, stronger effect = lower value 1 | locus YJL129C, strain trk1, stronger effect = lower value 1.01 | locus YJL134W, strain LCB3, stronger effect = lower value 1 | locus YJL154C, strain vps35, stronger effect = lower value 1.01 | locus YJL164C, strain tpk1, stronger effect = lower value 0.999 | locus YJL166W, strain qcr8, stronger effect = lower value 1.01 | locus YJL168C, strain set2, stronger effect = lower value 1 | locus YJL187C, strain SWE1 (second series), stronger effect = lower value 0.962 | locus YJL187C, strain SWE1, stronger effect = lower value 1.01 | locus YJR043C, strain POL32, stronger effect = lower value 1.05 | locus YJR066W, strain TOR1, stronger effect = lower value 0.924 | locus YKL009W, strain mrt4, stronger effect = lower value 0.978 | locus YKL068W, stronger effect = lower value 0.993 | locus YKL085W, strain MDH1 (second series), stronger effect = lower value 1.01 | locus YKL085W, strain MDH1, stronger effect = lower value 1.01 | locus YKL160W, strain elf1, stronger effect = lower value 0.976 | locus YKL190W, strain CNB1, stronger effect = lower value 1.01 | locus YKR001C, strain vps1, stronger effect = lower value 1.02 | locus YKR026C, strain gcn3, stronger effect = lower value 1 | locus YKR091W, strain srl3, stronger effect = lower value 1.01 | locus YLL001W, strain dnm1, stronger effect = lower value 1 | locus YLL026W, stronger effect = lower value 1.02 | locus YLL041C, strain sdh2, stronger effect = lower value 0.997 | locus YLR027C, strain aat2, stronger effect = lower value 0.983 | locus YLR039C, strain RIC1, stronger effect = lower value 0.797 | locus YLR058C, strain SHM2, stronger effect = lower value 0.991 | locus YLR102C, strain apc9, stronger effect = lower value 1 | locus YLR113W, strain HOG1, stronger effect = lower value 1.01 | locus YLR221C, strain rsa3, stronger effect = lower value 1.03 | locus YLR258W, strain gsy2, stronger effect = lower value 0.964 | locus YLR268W, strain sec22, stronger effect = lower value 0.977 | locus YLR320W, strain mms22, stronger effect = lower value 0.98 | locus YLR330W, strain CHS5, stronger effect = lower value 1 | locus YLR342W, strain FKS1 (second series), stronger effect = lower value 0.997 | locus YLR342W, strain FKS1, stronger effect = lower value 1.01 | locus YLR357W, strain rsc2, stronger effect = lower value 0.994 | locus YLR370C, strain arc18, stronger effect = lower value 0.999 | locus YLR371W, strain rom2, stronger effect = lower value 1 | locus YLR384C, strain iki3, stronger effect = lower value 0.977 | locus YLR418C, strain cdc73, stronger effect = lower value 0.993 | locus YML016C, strain PPZ1, stronger effect = lower value 0.994 | locus YML032C, strain rad52, stronger effect = lower value 0.969 | locus YML120C, strain ndi1, stronger effect = lower value 1.02 | locus YML124C, strain tub3, stronger effect = lower value 0.996 | locus YMR058W, strain fet3, stronger effect = lower value 1.01 | locus YMR078C, strain ctf18, stronger effect = lower value 0.988 | locus YMR125W, strain sto1, stronger effect = lower value 0.998 | locus YMR129W, stronger effect = lower value 1 | locus YMR205C, strain PFK2, stronger effect = lower value 1 | locus YMR223W, strain ubp8, stronger effect = lower value 0.977 | locus YMR231W, strain pep5, stronger effect = lower value 1.01 | locus YMR307W, strain GAS1, stronger effect = lower value 1.11 | locus YNL067W, strain RPL9B, stronger effect = lower value 0.967 | locus YNL071W, strain lat1, stronger effect = lower value 0.995 | locus YNL128W, strain TEP1, stronger effect = lower value 0.993 | locus YNL153C, strain GIM3, stronger effect = lower value 0.985 | locus YNL183C, strain NPR1, stronger effect = lower value 0.959 | locus YNL209W, strain ssb2, stronger effect = lower value 0.987 | locus YNL233W, strain BNI4, stronger effect = lower value 0.992 | locus YNL248C, strain rpa49, stronger effect = lower value 0.939 | locus YNL250W, strain rad50, stronger effect = lower value 0.946 | locus YNL271C, strain bni1, stronger effect = lower value 0.986 | locus YNL298W, strain CLA4, stronger effect = lower value 0.993 | locus YNL307C, strain MCK1, stronger effect = lower value 1.01 | locus YNL322C, strain KRE1 (second series), stronger effect = lower value 1.01 | locus YNR049C, strain mso1, stronger effect = lower value 1.01 | locus YNR052C, strain pop2, stronger effect = lower value 0.943 | locus YOL012C, strain htz1 0.983 | locus YOL147C, strain pex11, stronger effect = lower value 0.994 | locus YOR001W, strain rrp6, stronger effect = lower value 0.994 | locus YOR061W, strain CKA2, stronger effect = lower value 1.01 | locus YOR069W, strain VPS5, stronger effect = lower value 0.988 | locus YOR070C, strain gyp1, stronger effect = lower value 0.991 | locus YOR080W, strain dia2, stronger effect = lower value 1.01 | locus YOR083W, strain WHI5, stronger effect = lower value 0.984 | locus YOR106W, strain vam3, stronger effect = lower value 0.995 | locus YOR136W, strain idh2, stronger effect = lower value 0.992 | locus YOR144C, strain elg1, stronger effect = lower value 0.998 | locus YOR184W, strain ser1, stronger effect = lower value 0.981 | locus YOR231W, strain MKK1, stronger effect = lower value 0.996 | locus YOR265W, strain rbl2, stronger effect = lower value 0.993 | locus YOR270C, strain vph1, stronger effect = lower value 0.949 | locus YOR290C, strain snf2, stronger effect = lower value 0.951 | locus YOR316C, strain cot1, stronger effect = lower value 1 | locus YPL051W, strain arl3, stronger effect = lower value 0.986 | locus YPL078C, strain atp4, stronger effect = lower value 0.976 | locus YPL106C, strain sse1, stronger effect = lower value 1.04 | locus YPL240C, strain hsp82, stronger effect = lower value 1.02 | locus YPL256C, strain CLN2, stronger effect = lower value 1.01 | locus YPR119W, strain clb2, stronger effect = lower value 0.997 | locus YPR141C, strain kar3, stronger effect = lower value 0.99 | locus YPR163C, strain tif3, stronger effect = lower value 0.99 | locus YPR167C, strain met16, stronger effect = lower value 0.995 | strain wtn01, stronger effect = lower value 0.987
